Screening results from PubChem.
SNCA expr inhib – reduces expression of the alpha-synuclein gene | HEK-293 SNCA-luciferase knock-in, luminescence, 24 h | Potency, µM (highest dose often 57.2 µM), actives largely listed as inhibitors | 140,000 tested, 0.17% active; note: nearly all actives have a fitted effect of over 45% in size
HEK293 viab – reduces viability of HEK-293 SNCA reporter cells | HEK-293-SNCA-luc viability, GF-AFC fluorescence, 24 h | Potency, µM (series often up to 57.1 µM), actives largely listed as cytotoxic | 150,000 tested, 0.12% active | AID 1671193; note: nearly all actives have a fitted effect of over 30% in size
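Cytotoxicity counterscreen: after 24 h compound treatment of genome-edited SNCA-luciferase HEK-293 cells, live-cell protease substrate GF-AFC read by fluorescence after 30 min; activity scaled between DMSO (0%) and medium-only (-100%), curves Hill-fitted.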
Luciferase inh – Photinus pyralis luciferase inhibition | purified P. pyralis luciferase, luminescence, biochemical | AID 1347043 | P08659 | 76,000 tested, 2.5% active | Potency, µM (series often up to 115 µM), most hits filed as inhibitors; note: nearly all actives have a fitted effect of over 65% in size
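Purified P. pyralis luciferase (10nM final) in 50mM Tris acetate pH 7.5, 10mM Mg acetate, 0.01% Tween-20, 0.05% BSA with 10uM D-luciferin and 10uM ATP. Compounds titrated qHTS. Luminescence imaged on CCD.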
HEK cytotox – HEK 293 cell cytotoxicity | Potency, µM (series often up to 115 µM), usual class: inhibitors | AID 1345083 | HEK 293 viability, ATP luminescence (CellTiter-Glo), 48-72 h | 94,000 tested, 6.6% active; note: nearly all actives have a fitted effect of over 60% in size
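Pintool-delivered compounds were incubated with HEK 293 cells (250 cells/well) at 37 degree Celsius for 48 or 72 hr. ATP-dependent luminescence (CellTiter-Glo) then reported remaining viable cells.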
3T3 cytotox – cytotoxic compounds in NIH 3T3 cells; 94,000 tested, 4.3% active; NIH 3T3 viability, CellTiter-Glo ATP luminescence, 48-72 h; Potency, µM (titrated, usually from 96.7 µM), actives largely listed as inhibitors; note: nearly all actives have a fitted effect of over 55% in size
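ATP-dependent luminescence (CellTiter-Glo) served as the viability signal for NIH 3T3 cells treated with compound for 48 or 72 hr at 37 °C.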
IP6K1 inhibitor – IP6K1 kinase inhibition. Q92551. AID 1645851. 140,000 tested, 0.81% active. activity change, % (series mostly up to about 58 µM). IP6K1 kinase, ADP-Glo luminescence, 2 h; stronger effect = lower value; in the data active = activity change below about -25%
Target sequence (Q92551 whole entry, looked up): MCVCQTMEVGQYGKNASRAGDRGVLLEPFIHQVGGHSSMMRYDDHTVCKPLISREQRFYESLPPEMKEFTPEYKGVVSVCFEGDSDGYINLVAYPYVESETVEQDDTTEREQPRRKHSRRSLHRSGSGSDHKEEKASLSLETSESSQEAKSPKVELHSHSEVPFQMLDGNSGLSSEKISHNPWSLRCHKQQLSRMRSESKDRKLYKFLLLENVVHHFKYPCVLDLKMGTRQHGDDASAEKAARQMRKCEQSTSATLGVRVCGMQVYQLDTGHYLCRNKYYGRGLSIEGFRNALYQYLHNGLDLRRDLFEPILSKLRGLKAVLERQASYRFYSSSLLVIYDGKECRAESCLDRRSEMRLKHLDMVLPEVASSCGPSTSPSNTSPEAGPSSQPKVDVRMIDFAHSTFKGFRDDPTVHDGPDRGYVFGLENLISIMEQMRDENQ
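ADP-Glo luminescence measures ADP made by human IP6K1 during a 2 h RT reaction with ATP/IP6 (mix at 1.3 mM/130 uM); top library doses 57.5 and 19.1 uM final.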
Numbers stand for hits; 0 = inactive; ? = inconclusive; - = no result shown; ! = a repeat was not active; [ ] = another dose, or the depositor's remark. This is a sample that favours compounds with a hit; in the whole collection about 7.3% have one here. Unless noted, calls come from the whole dose curve; as a rule, active = well fitted curve in the direction sought with a large enough effect; inconclusive = small, poorly fitted or top-dose-only effect, or another doubt; inactive = no such curve, though single readings can be large; an effect the other way counts as inactive or inconclusive.

SMILES | SNCA expr inhib | HEK293 viab | Luciferase inh | HEK cytotox | 3T3 cytotox | IP6K1 inhibitor
Cc1ccc(C)c(-c2cc3c(=O)n(CCNC(=O)c4ccc(F)cc4Cl)ccn3n2)c1 | ? | 0 | 0 | 40µM | 32µM | 0
CO[C@@](C(=O)N1CCOC[C@H]1c1ncc(-c2ccccc2)[nH]1)(c1ccccc1)C(F)(F)F | 0 | 0 | 0 | ? | 45µM | 0
COc1ccc(CC(=O)N(C)Cc2cccc(C(F)(F)F)c2)cc1 | 0 | 0 | 0 | ? | ? | 0
CCCc1nc(C)cc(N2CCC(NCCc3ccc(Cl)cc3)CC2)n1 | 0 | ? | 0 | 14µM | ? | 0
COc1ccc(C(=O)N[C@@H]2CN(C(=O)Nc3ccc(F)cc3)CCC[C@H]2O)cc1 | 0 | 0 | ? | ? | 100µM | 0
Cc1cc(C)cc(C(=O)N2CCN(c3cc(-c4ccccc4)[nH]n3)CC2)c1 | ? | ? | 0 | ? | ? | 0
Cc1nn(-c2ccccc2)c2c1C(C(C)C)N(C1CCN(C(=O)c3ccc(F)cc3)C1)C2=O (configuration not stated) | - | - | - | 45µM | ? | 0
Cc1ccccc1NC(=O)N1CCC(CCNC(=O)C2(c3ccccc3)CC2)CC1 | 0 | 0 | 0 | ? | 0 | 0
CCOc1ccc2c(n1)CCN(C(=O)c1ccc(C)cc1)C2 | 0 | 0[12.5 µM] | 0 | 0 | 0 | 0
Cc1cc2c(-c3cccc(CO)c3)nc(-c3c(C)noc3C)cc2[nH]1 | 0 | 0 | 0 | ? | 35.5µM | 0
FC(F)(F)c1ccc2nc([C@H]3CCN(CC4CC4)C3)[nH]c2c1 | 0 | 0 | 28µM | ? | ? | 0
CCOc1ccc(C(=O)NC2CCCN(c3cc(-c4ccccc4)[nH]n3)C2)cc1OCC (configuration not stated) | 0 | 0 | 0 | 31.6µM | ? | 0
COc1ccc(CCC(=O)N2CCCC(Cc3noc(-c4ccccc4)n3)C2)cc1 (configuration not stated) | 0 | 0 | 0 | ? | ? | 0
C=C1/C(=C/C=C2\CCC[C@]3(C)[C@@H]([C@H](C)/C=C/C(=O)C4CC4)CC[C@@H]23)C[C@@H](O)C[C@@H]1O | - | 24µM | - | - | - | 0
O=C(COc1ccc(F)cc1)N1CCOc2ccc(CN3CCc4ccccc4C3)cc2C1 | 0 | 0 | 0 | ? | ? | 0
CN1CCCC2(Cc3ccccc3CN(C(=O)CCCC(=O)O)C2)C1 (configuration not stated) | 0 | 0 | - | 0 | 0 | 0
Cc1cc(C)c2c(CC(=O)Nc3ccc(S(=O)(=O)N4CCCC(C)C4)cc3)coc2c1 (configuration not stated) | ? | 0 | - | - | - | 0
COCCNc1ncc(-c2ccncc2)c2c1OCC2 | 0 | 0 | 0 | 0 | ? | 0
O=[S+]1([O-])c2cccnc2OC(COc2ccccc2)CN1Cc1ccc2c(c1)OCO2 (configuration not stated) | 0 | 0 | - | ? | ? | 0
Cc1ccc(CNC(=O)Cn2c(N(C)Cc3ccccc3)nc(C)cc2=O)cc1 | ? | 0 | 0 | ? | ? | 0
COc1cccc(-c2noc(CC3CCN(C(=O)c4ccc(C)cc4)CC3)n2)c1 | ? | 0 | 0 | ? | ? | 0
C[C@@H](NC(=O)N1CCOC[C@H]1c1ncc(-c2ccc(Cl)cc2)[nH]1)c1ccccc1 | 0 | ? | 0 | ? | 100µM | 0
COc1cc(F)ccc1-c1ccnc2nc(CCc3ccccc3)nn12 | 0 | 0 | 0 | ? | 0 | 0
COc1ccc(NC(=O)c2ccc3c(c2)NC(C)(COc2ccccc2)CO3)cn1 (configuration not stated) | ? | 0 | 0 | ? | ? | 0
COc1ccccc1N1CCCc2ncc(C(=O)Nc3cccnc3)cc21 | 0 | 0 | 0 | 100µM | ? | 0
SMILES | SNCA expr inhib | HEK293 viab | Luciferase inh | HEK cytotox | 3T3 cytotox | IP6K1 inhibitor
COc1ccccc1-c1cnc(Nc2ccc(CN3CCN(C)CC3)cc2)c2c1CCO2 | 0 | 0 | ? | 35µM | 25µM | 0
COc1ncccc1-c1csc(CN2CCCC(C)(NC(C)=O)C2)c1 (configuration not stated) | 0 | 0 | 0 | ? | ? | 0
O=C(Nc1ccc(Cl)cc1)N1CCCC(c2nn(-c3ccccn3)c(=O)[nH]2)C1 (configuration not stated) | ? | 0 | - | 39.8µM | 35.5µM | 0
Cn1ncc2c(C(=O)NCC(F)F)cc(-c3ccc(Cl)cc3)nc21 | 0 | 0 | - | 45µM | ? | 0
O=C1c2c(nc(COc3cc(F)cc(F)c3)n2Cc2ccccc2)NCCN1Cc1ccccc1 | 0 | 0 | 0 | 25µM | 25µM | 0
COc1ccc(C2Cn3cnc(C(=O)N4CCC(C(=O)NCC(C)C)CC4)c3CO2)cc1 (configuration not stated) | 0 | 0 | 0 | 0 | 0 | 0
O=[S+]1([O-])c2cccnc2OC(Cn2cccc2)CN1CCC1=CCCCC1 (configuration not stated) | - | - | - | ? | ? | 0
CC1=C[C@@H](CNS(=O)(=O)c2ccccc2)[C@H](C(C)C)C[C@H]1Cc1nnc(-c2ccncc2)o1 | ? | ? | 0 | 25.1µM | 20µM | 0
Cc1ccc2c(c1)N(CCCC(=O)N1CCC(C)(c3noc(-c4ccccc4)n3)CC1)C(=O)CO2 | ? | ? | - | 32µM | ? | 0
C#CCNC(=O)c1cc(-c2ccc(Cl)nc2)nc2c1cnn2C | 0 | 0 | - | ? | ? | 0
CCCCn1c(=O)c(C(=O)NCCc2ccccc2)nc2cccnc21 | 0 | 0 | - | 44.7µM | ? | 0
O=C(NCc1cccc(F)c1)c1cnc2c(c1)N(C(=O)Cc1ccc(O)cc1)CCC2 | 0 | 0 | 0 | ? | 0 | 0
COc1ccc(CNCc2ccc(C)s2)cc1OCC(O)CN1CCCCC1 (configuration not stated) | 0 | 0 | 0 | 79.4µM | ? | 0
CC1(C)C[C@H]2C[C@@H](O)[C@H](N3CCN(c4cccc(Cl)c4)CC3)[C@]2(O)CO1 | 0 | 0 | - | ? | 0 | 0
CC1=C(C(=O)OC(C)C)C(c2ccccc2Cl)N2C(CC(=O)NCC3CC3)=CSC2=N1 (configuration not stated) | 0 | 0 | 0 | ? | ? | 0
CCOC(=O)C[C@@H]1C[C@@H](C(C)C)[C@H](CNS(=O)(=O)c2ccc(OC)cc2)C=C1C | ? | 0 | 0 | 40µM | ? | 0
NC(=O)NO | 1.36µM! | 0 | - | - | - | 0
COc1cc(OC)cc(C(=O)N2CCC(Cc3nc(-c4cccc(OC)c4)no3)CC2)c1 | ? | 0 | 0 | 44.7µM | ? | 0
O=C(Nc1ccc(F)cc1)C1CN(c2ccccc2)C(=O)N1 (configuration not stated) | 0 | ? | 0 | 0 | 0 | 0
CCCNC(=O)c1coc(COc2ccc3c(c2)C(c2ccc(F)cc2)N(C(=O)C(C)C)CC3)n1 (configuration not stated) | ? | 0 | 0 | ? | 22µM | 0
